RORgamma inh: qHTS for inhibitors of ROR gamma transcriptional activity | Nuclear receptor ROR-gamma (Mus musculus), P51450 | Drosophila S2 Gal4-RORgamma UAS-luciferase reporter, 20 h | Potency, µM (highest dose often 53.6 µM), for the others: top-dose activity change, negative = inhibition, hits mostly inhibitors | 5.4% of 310,000 active | AID 2551, 2010; also: potency is read from the fitted curve at half-maximal effect; % is scaled to controls: 0 for no effect and ±100 for the full control effect; nearly all actives have a fitted effect of over 60% in size
Target sequence (P51450 whole entry, looked up, the tested form may be a part): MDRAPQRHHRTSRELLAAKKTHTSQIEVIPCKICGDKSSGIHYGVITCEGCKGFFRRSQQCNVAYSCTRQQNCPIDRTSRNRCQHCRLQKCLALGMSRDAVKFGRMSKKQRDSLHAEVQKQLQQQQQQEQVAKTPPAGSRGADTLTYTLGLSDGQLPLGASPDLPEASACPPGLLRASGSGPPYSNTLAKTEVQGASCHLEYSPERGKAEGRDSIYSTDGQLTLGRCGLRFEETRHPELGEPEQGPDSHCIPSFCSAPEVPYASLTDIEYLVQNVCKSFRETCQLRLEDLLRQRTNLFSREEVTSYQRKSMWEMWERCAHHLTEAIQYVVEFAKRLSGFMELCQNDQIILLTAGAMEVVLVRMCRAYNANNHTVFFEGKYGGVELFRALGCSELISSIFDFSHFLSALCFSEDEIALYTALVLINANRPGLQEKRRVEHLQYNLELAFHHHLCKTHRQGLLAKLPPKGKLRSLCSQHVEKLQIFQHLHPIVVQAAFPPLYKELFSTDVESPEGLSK
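Drosophila S2 cells stably expressing Gal4-DBD/mouse RORγ fusion under metallothionein promoter plus UAS-luciferase; compound 1 h, then 700 uM CuSO4 induction for 20 h at ambient temperature; inhibition read as reduced luminescence.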
MCF10A rereplic: A quantitative high throughput screen for small molecules that induce DNA re-replication in MCF 10a normal breast cells | Potency, µM (series often up to 46.1 µM), for inactives: top-dose activity, positive = re-replication, actives largely listed as activators | AID 624296, 2012 | MCF 10A DNA re-replication, Hoechst nuclear intensity, 48 h | 2.9% of 350,000 active; also: potency is read from the fitted curve at half-maximal effect; % of control where 0% means no effect; nearly all actives have a fitted effect of over 50% in size
IL-1B inflam inh: qHTS for Inhibitors of Inflammasome Signaling: IL-1-beta AlphaLISA Primary Screen; 4.7% of 360,000 active; THP-1 LPS/ATP IL-1B secretion, AlphaLISA, 16 h; stronger effect = lower value; activity change, % at 57.5 µM; in the data active = activity change below about -50%; inconclusive = mostly about -30% to -49%; also: % is scaled to controls: 0 for no effect and ±100 for the full control effect
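THP-1 cells pretreated 1 hr with compounds (up to 57.5 uM final), then stimulated with LPS (250 ng/mL final) plus ATP (1.25 mM final); secreted IL-1B measured by AlphaLISA after 16 hr, decreased signal indicating inhibition.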
VP16 counter: VP16 counterscreen qHTS for inhibitors of ROR gamma transcriptional activity; Drosophila S2 Gal4-VP16 UAS-luciferase, luminescence, 20 h; Potency, µM (series often up to 53.6 µM), for the others: at the top dose activity, negative = inhibition, usual class: inhibitors; 3.5% of 310,000 active;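 also: Gal4-VP16 expression switched on by copper sulfate through the metallothionein promoter; potency is read from the fitted curve at half-maximal effect; % is scaled to controls: 0 for no effect and ±100 for the full control effect; nearly all actives have a fitted effect of over 50% in size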
SW480 rerep: A quantitative high throughput screen for small molecules that induce DNA re-replication in SW480 colon adenocarcinoma cells; Potency, µM (series often up to 46.1 µM), for the others: top-dose re-replication activation, most hits filed as activators; SW480 DNA re-replication, Hoechst DNA content imaging, 48 h; 1.8% of 340,000 active; also: potency is read from the fitted curve at half-maximal effect; % of control where 0% means no effect; nearly all actives have a fitted effect of over 55% in size
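250 cells/well; 23 nL cpd via pin tool; 48 hr, 37 C, 5% CO2; Hoechst 40 min; imager read of total nuclear intensity, ex 405/em 500-530 nm.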
The depositor's hits bear a star; ? = inconclusive; nt = no result shown; [ ] = remark or other dose. Rows were chosen to be rich in hits. Some 11% of all compounds tested hit in one or more screens of this group. Unless noted, calls follow the shape of the dose curve; as a rule, active = well fitted curve in the direction sought with a large enough effect; inconclusive = small, poorly fitted or top-dose-only effect, or another doubt; inactive = no such curve, though single readings can be large; an effect the other way counts as inactive or inconclusive.

SMILES | RORgamma inh | MCF10A rereplic | IL-1B inflam inh | VP16 counter | SW480 rerep
COc1ccccc1CN(Cc1nc2ccccc2c(=O)[nH]1)C(=O)Nc1cccc(C)c1 | 7.1µM* | -5% | -5 | 6% | 14%
Cc1[nH]c2ccccc2c1C(=O)C(=O)NCc1nnnn1-c1ccc(F)cc1 | nt | nt | 7 | nt | nt
COc1ccc(S(=O)(=O)N(C)C)cc1NC(=O)c1ccc2c(c1)OCCO2 | nt | 8% | -57* | nt | ?
O=C(OCc1ccccc1)N1CCC2CC1c1ccc(N3CCNCC3)cc12 (stereo not given) | nt | nt | -15 | nt | nt
O=C(NCc1ccccc1)C(=O)Nc1nc(C23CC4CC(CC(C4)C2)C3)cs1 | 7.9µM* | ? | 23 | 7.1µM* | ?
CC1=NOC(=O)/C1=C\c1ccc(-c2ccc(Cl)cc2Cl)o1 | 2% | ? | -62* | ? | ?
COc1ccc(NC(=O)C2CCN(c3cc(-c4ccccc4)nc4ncnn34)CC2)cc1OC | 30% | 28% | -58* | -13% | 19%
C/C(=N\NC(=O)c1ccc(CN2CCc3ccccc3C2)cc1)c1ccccc1O | 0.89µM* | 23µM* | 163 | 2.5µM* | 21µM*
COCCN(CCOC)Cc1cc(=O)oc2cc(C)c(Cl)cc12 | nt | nt | -3 | nt | nt
CC[C@H](C)[C@H](NC(=O)[C@H](CCC(=O)O)NC(=O)CNC(=O)[C@@H](NC(=O)[C@H](CCC(=O)O)NC(=O)[C@H](CCC(=O)O)NC(=O)[C@H](CC(C)C)NC(=O)CNC(=O)[C@@H]1CCCN1C(=O)[C@H](CCC(=O)O)NC(=O)[C@@H](N)[C@@H](C)O)C(C)C)C(=O)N[C@@H](CCC(=O)O)C(=O)N[C@@H](CCC(N)=O)C(=O)N[C@@H](CCCCN)C(=O)N[C@@H](CCC(N)=O)C(=O)N[C@@H](CC(C)C)C(=O)N[C@@H](CCC(N)=O)C(=O)O | -7% | nt | nt | -10% | nt
COCCNc1ncnc2ccc(-c3ccccc3C(F)(F)F)cc12 | ? | nt | nt | -15% | nt
Cc1ccccc1OCCNC(=O)/C=C/c1ccc([N+](=O)[O-])cc1 | ? | -3% | -70* | -7% | 0%
CCOC(=O)Cc1c(C)nc2c(-c3cccc(Br)c3)c[nH]n2c1=O | 4.5µM* | 7.3µM* | 36 | 14µM* | 18µM*
CC1=NN(C(=O)CCc2ccc3c(c2)OCO3)C(O)(C(F)(F)F)C1 (stereo not given) | 4.5µM* | -6% | 44 | 2.2µM* | -5%
CC(=O)N1CCN(C(c2ccccc2)c2nnnn2C(C)(C)C)CC1 (stereo not given) | nt | nt | 60 | nt | nt
N#Cc1ccc(C(=O)Nc2nnc(-c3ccco3)o2)cc1 | 1µM* | 3% | 28 | 3.2µM* | ?
Cc1ccc(S(=O)(=O)N2C[C@H]3[C@H]4C(=O)N(c5ccccc5)C(=O)[C@H]4CC(=O)[C@H]3[C@@H]2c2cccc3ccccc23)cc1 | nt | nt | 16 | nt | nt
CCNCC(=O)N1c2ccccc2CCc2ccc(NC(=O)OC(C)C)cc21 | -7%[1.91 µM] | 9% | -66* | -4% | 16%
O=C(O)CCSc1ncnc2sc(-c3ccccc3)cc12 | 1.8µM* | 17% | 8 | 5µM* | -1%
COc1ccc(CNC[C@@H](CCCCN(C)Cc2ccc(OC)cc2)N2C[C@H](c3ccccc3)N(CCc3ccc(Cl)c(Cl)c3)C(=O)C2=O)cc1 | 5.6µM* | ? | ? | 5µM* | -8%
CN(C)c1oc(/C=C/c2ccccc2)nc1C#N | 40% | ? | 2 | 0% | 15µM*
O=C(Nc1ccccc1NC(=O)c1ccco1)c1ccccc1 | -16% | -6% | 40 | -10% | -5%
Nc1ncc(Br)cc1S(=O)(=O)NCCC(=O)NCCc1ccc(Cl)cc1 | 12% | 8% | 16 | -8% | 21%
C#C[C@]1(O)CC[C@H]2[C@H]3CCC4=Cc5oncc5C[C@]4(C)[C@@H]3CC[C@]21C | 0% | nt | nt | -7% | nt
CNC(=S)NNC(=O)c1sccc1C | 0% | -10% | 3 | -4% | -1%
SMILES | RORgamma inh | MCF10A rereplic | IL-1B inflam inh | VP16 counter | SW480 rerep
NNC(=O)CCn1c2ccccc2c2ccccc21 | -27% | 12µM* | 10 | 2% | 86%
Cc1ccc(C)c(OCCn2cc(/C=C(\C#N)C(=O)NCC3CCCO3)c3ccccc32)c1 (stereo not given) | ? | 16µM* | ? | -8% | ?
COc1ccc(S(=O)(=O)N2CCCCC2)cc1NC(=O)CSc1ncnc2ccccc12 | 44% | 18% | -62* | -7% | 21%
Nc1ccc(C(=O)N/N=C/c2c[nH]c3ccccc23)cc1 | 8% | -1% | 2 | -6% | -25%
CC(=O)O[C@@H](C)C#C[Si](C)(C)c1ccccc1 | ? | nt | nt | 0% | nt
CCOc1ccc(/C=C/C(=O)Nc2cccc(C(C)=O)c2)cc1 | 1.1µM* | ? | -2 | 4.5µM* | ?
CCN(CC(=O)Nc1ccc2c(c1)CCC2)Cc1nc2ccccc2c(=O)[nH]1 | 5µM* | ? | 4 | -3%[0.365 µM] | 2%
COC(=O)c1cccc(F)c1C(=O)c1cccc2ccccc12 | nt | ? | 8 | nt | ?
O=C(NCC(c1cccs1)N1CCOCC1)c1cc([N+](=O)[O-])cc([N+](=O)[O-])c1 (stereo not given) | -34% | -3% | -62* | 5% | -17%
CCOc1ccc(C(=O)Nc2cccc3ncccc23)cc1Br | 17% | 0.58µM* | 0 | 4% | 64%
CC(C)C[C@@H](CC(=O)N[C@H](CC(=O)N[C@@H]1CCNC[C@H]1C(=O)N[C@H](CC(=O)N[C@@H](CCC(=O)O)CC(=O)O)CC(C)C)C(C)C)NC(=O)[C@@H]1CCCC[C@H]1N | 14% | nt | nt | -7% | nt
COc1ncc2ncc(=O)n(CCc3ccccc3)c2n1 | 8% | nt | nt | 18% | nt
CO/N=C/C1C(=O)NN=C1c1ccccc1 (stereo not given) | 10% | -1% | 0 | -7% | -18%
O=C1CSC(c2cccnc2)N1Cc1cccnc1 (stereo not given) | -8% | -1% | 22 | -7% | 14%
CC1CN(c2nc3ccccn3c(=O)c2/C=C(\C#N)C(N)=O)CC(C)O1 (stereo not given) | -5% | 0% | -65* | -4% | 1%
CCCCn1c(=O)n(CC(=O)Nc2c(CC)cccc2CC)c(=O)c2c1nc(CO)n2CCC | 7.1µM* | 1% | 4 | -2% | 1%
CCOC(=O)c1c(C)[nH]c(C(=O)OCC(=O)Nc2cc(C)nn2-c2ccccc2)c1C | nt | 0% | -11 | nt | -2%
O=C(O)/C(=C\c1ccc2ccccc2c1)c1cccc2ccccc12 | nt | 9% | -1 | nt | -20%
